Laboratory results: PubChem BioAssay (NCI)
About 83,000 compounds went through this panel and 20% of them were active in at least one assay; those are over-represented in the sample as a whole.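 Cell lines were cultured in 96-well plates, exposed to a single compound concentration, and assessed for percent growth 48 hours later.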 Values without a mark were called inactive. Calls of active or inactive are those of the source. How the source made its calls: active means growth percent below 10; inactive means the rest.

These molecules were tested on K-562 leukemia (assay: NCI-60 one-dose screen, 48 h (100 = growth as untreated, 0 = no growth, -100 = all killed)). Details: 10 µM unless noted.

Compound	growth
CN(C[C@H]1Cc2c(cccc2N2CCN(c3ncccn3)CC2)CN1)[C@H]1CCCc2cccnc21	8.04% (active)
COc1ccc(-c2cnoc2-c2ccc(OC)cc2O)cc1	25%
COc1ccc(/C=N\NC(=O)CN2CCN(c3cc4c(cc3F)c(=O)c(C(=O)N/N=C/c3ccc(OC)c(OC)c3)cn4C3CC3)CC2)cc1OC	13.3%
C1=Cc2ccccc2N(c2nnc(-c3ccccc3)o2)c2ccccc21	67.8%
COc1ccc(-c2nc3sc(-c4cc(OC)c(OC)c(OC)c4)nn3c2/C=C2/C(=O)Nc3ccc(F)cc32)cc1	19.9%
O=C(Oc1ccccc1[N+](=O)[O-])C1CCCN1C(=O)OCc1ccccc1 (stereo not drawn)	94.6%
CC(C)(C)OC(=O)NC(CSCc1ccccc1)C(=O)ON1C(=O)CCC1=O (stereo not drawn)	100%
O=S(=O)(NCCCNc1nccc(-n2ccc3cccnc32)n1)c1ccc(Br)cc1	101%
COc1ccc(/C=C2\Oc3cc(OCCCN4CCCC4)ccc3C2=O)cc1	-25% (active)
Cc1csc(NC(c2ccc(Br)cc2)c2c(C)nc3ccccn23)n1 (stereo not drawn)	79.9%
Cn1c(=O)cc(NC(=O)CN2CCN(c3cc4c(cc3F)c(=O)c(C(=O)O)cn4C3CC3)CC2)[nH]c1=O	100%
CC(C)(C)n1cc(-c2ccnc(NCCNS(=O)(=O)c3ccc(F)cc3)c2)c(-c2cccc(O)c2)n1	15.4%
CC(C)(C)n1cc(-c2ccnc(NCCNS(=O)(=O)c3ccc(Cl)cc3)c2)c(-c2cccc(O)c2)n1	6.91% (active)
